Test results from PubChem BioAssay (Tox21).
Values joined by “and” are separate entries in the source; they are usually repeats but may differ in a detail not shown here. Equal entries are not always repeated. Where a structure was tested more than once in an assay, its records may differ in their call. Active and inactive are the calls of the source. Unless noted, calls follow the shape of the dose curve; as a rule, active = well fitted curve in the direction sought with a large enough effect in the repeat runs; inconclusive = weak or mixed curves; inactive = no such curve, though single readings can be large; an effect the other way counts as inactive or inconclusive.

Experiments:
[1] = qHTS assay for identifying genotoxic compounds that show differential cytotoxicity against isogenic chicken DT40 cell lines with known DNA damage response pathways - wild type cell line (AID 743012); also: nearly all actives have a fitted effect of over 60% in size; also: potency is read from the fitted curve at half-maximal effect
Summary of the method: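 Viability by ATP luminescence (CellTiter-Glo, 30 min RT) after 40 h compound treatment at 37 C/5% CO2, using 300 parental DNA repair-proficient DT40 cells per well.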

[2] = qHTS assay for identifying genotoxic compounds that show differential cytotoxicity against isogenic chicken DT40 cell lines with known DNA damage response pathways - Rev3 mutant cell line (AID 743014); also: potency is read from the fitted curve at half-maximal effect; nearly all actives have a fitted effect of over 55% in size
[3] = qHTS assay for identifying genotoxic compounds that show differential cytotoxicity against isogenic chicken DT40 cell lines with known DNA damage response pathways - Rad54/Ku70 mutant cell line (AID 743015); also: potency is read from the fitted curve at half-maximal effect; nearly all actives have a fitted effect of over 60% in size
[4] = qHTS assay to identify small molecule antagonists of the androgen receptor (AR) signaling pathway using the MDA cell line - cell viability counter screen (AID 743041; also: nearly all actives have a fitted effect of over 45% in size; also: potency is read from the fitted curve at half-maximal effect)
Summary of the method: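 qHTS viability read-out; MDA-kb2 AR-luc; R1881-stimulated; 16 h exposure at 37C, 0% CO2; CellTiter-Fluor, 30 min; fluorescence intensity.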

[5] = qHTS assay to identify small molecule antagonists of the thyroid receptor (TR) signaling pathway - cell viability counter screen (AID 743064); also: potency is read from the fitted curve at half-maximal effect; nearly all actives have a fitted effect of over 50% in size
Summary of the method: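 Fluorescence from CellTiter-Fluor, added after 23.5 h exposure at 37 °C, reported viability of GH3.TRE-Luc cells co-treated with compound and 1 nM T3. Measured in the same wells as the luciferase TR readout.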

[6] = qHTS assay to identify small molecule antagonists of the estrogen receptor alpha (ER-alpha) signaling pathway - cell viability counter screen (AID 743074; calls by dose curve; also: nearly all actives have a fitted effect of over 45% in size; also: potency is read from the fitted curve at half-maximal effect)
[7] = biological target: Estrogen receptor (Homo sapiens) (UniProt P03372); assay: qHTS assay to identify small molecule agonists of the estrogen receptor alpha (ER-alpha) signaling pathway (AID 743075; calls by dose curve; also: potency is read from the fitted curve at half-maximal effect)
Chain of Estrogen receptor (Homo sapiens) (P03372 whole entry, looked up): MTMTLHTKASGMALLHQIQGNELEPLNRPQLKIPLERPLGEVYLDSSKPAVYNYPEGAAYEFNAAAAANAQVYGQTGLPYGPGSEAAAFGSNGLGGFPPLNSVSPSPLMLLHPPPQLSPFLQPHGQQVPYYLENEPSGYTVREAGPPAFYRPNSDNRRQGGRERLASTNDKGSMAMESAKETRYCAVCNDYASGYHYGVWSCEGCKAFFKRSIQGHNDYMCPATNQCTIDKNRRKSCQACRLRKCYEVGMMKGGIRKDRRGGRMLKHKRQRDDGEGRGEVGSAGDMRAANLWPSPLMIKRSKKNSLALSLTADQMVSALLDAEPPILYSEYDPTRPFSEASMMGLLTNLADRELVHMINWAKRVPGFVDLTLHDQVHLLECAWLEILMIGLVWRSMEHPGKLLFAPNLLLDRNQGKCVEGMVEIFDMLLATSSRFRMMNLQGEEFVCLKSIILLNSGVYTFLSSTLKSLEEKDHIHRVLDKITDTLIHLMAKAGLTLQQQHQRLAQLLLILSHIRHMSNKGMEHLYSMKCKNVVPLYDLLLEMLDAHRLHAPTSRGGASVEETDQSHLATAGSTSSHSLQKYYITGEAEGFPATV

[8] = qHTS assay to identify small molecule antagonists of the estrogen receptor alpha (ER-alpha) signaling pathway using the BG1 cell line (AID 743080; calls by dose curve;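 also: BG1 cells stimulated with 17beta-estradiol alongside compound; nearly all actives have a fitted effect of over 25% in size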; also: potency is read from the fitted curve at half-maximal effect); settings: BG1Luc4E2 ERE-luciferase antagonist mode, luminescence; activity change, negative = inhibition: at 70.3 µM (top of the series)
Summary of the method: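 Readout is ONE-Glo luminescence, taken 30 min at room temperature after reagent addition, preceded by a CellTiter-Fluor viability read; BG1-Luc-4E2 cells had received compound and 17beta-estradiol for 21.5 h at 37 C.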

[9] = qHTS assay to identify small molecule antagonists of the estrogen receptor alpha (ER-alpha) signaling pathway using the BG1 cell line - cell viability counter screen (AID 743081);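 also: compound given together with 17beta-estradiol as the ER stimulus; nearly all actives have a fitted effect of over 45% in size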; also: potency is read from the fitted curve at half-maximal effect
[10] = biological target: Aromatase (Homo sapiens) (UniProt P11511); assay: qHTS assay to identify aromatase inhibitors (AID 743083); also: nearly all actives have a fitted effect of over 55% in size; also: potency is read from the fitted curve at half-maximal effect
Chain of Aromatase (Homo sapiens) (P11511 whole entry, looked up): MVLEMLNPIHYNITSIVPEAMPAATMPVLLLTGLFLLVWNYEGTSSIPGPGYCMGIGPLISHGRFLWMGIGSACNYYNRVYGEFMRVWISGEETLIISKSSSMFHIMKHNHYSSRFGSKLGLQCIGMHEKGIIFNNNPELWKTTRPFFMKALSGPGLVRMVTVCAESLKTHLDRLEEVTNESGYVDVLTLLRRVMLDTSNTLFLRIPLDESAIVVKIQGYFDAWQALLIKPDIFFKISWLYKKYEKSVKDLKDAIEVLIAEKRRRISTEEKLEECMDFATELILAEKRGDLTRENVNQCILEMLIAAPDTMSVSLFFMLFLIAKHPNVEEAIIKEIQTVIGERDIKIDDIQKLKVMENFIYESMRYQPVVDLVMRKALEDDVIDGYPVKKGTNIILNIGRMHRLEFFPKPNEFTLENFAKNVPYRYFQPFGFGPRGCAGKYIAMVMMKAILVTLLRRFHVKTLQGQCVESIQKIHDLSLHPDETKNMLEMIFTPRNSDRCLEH

[11] = qHTS assay to identify small molecule antagonists of the androgen receptor (AR) signaling pathway - cell viability counter screen (AID 743033; also: nearly all actives have a fitted effect of over 45% in size; also: potency is read from the fitted curve at half-maximal effect)
[12] = qHTS assay to identify small molecule antagonists of the thyroid receptor (TR) signaling pathway (AID 743065); also: potency is read from the fitted curve at half-maximal effect; nearly all actives have a fitted effect of over 55% in size
Summary of the method: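 GH3.TRE-Luc rat pituitary cells carrying two TR response elements driving luciferase were plated for 4 h, given compound plus 1 nM T3 (final), and incubated 23.5 h at 37 C. ONE-Glo luminescence measured reporter inhibition; CellTiter-Fluor fluorescence tracked cytotoxicity.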

[13] = test system: thyroid hormone receptor (rat, GH3 cells); assay: qHTS assay to identify small molecule agonists of the thyroid receptor (TR) signaling pathway (AID 743066; calls by dose curve)
[14] = qHTS assay to identify aromatase inhibitors - cell viability counter screen (AID 743084);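 also: cells stimulated with testosterone during compound exposure; nearly all actives have a fitted effect of over 55% in size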; also: potency is read from the fitted curve at half-maximal effect
[15] = biological target: Estrogen receptor (Homo sapiens) (UniProt P03372); assay: qHTS assay to identify small molecule antagonists of the estrogen receptor alpha (ER-alpha) signaling pathway (AID 743069; active = well fitted curve in the direction sought with a large enough effect in the signal ratio in the repeat runs, not every such curve was filed as active; inconclusive = weak or mixed curves, or effect the other way; inactive = no such curve, though single readings can be large or run the other way; the % refers to the signal ratio; also: potency is read from the fitted curve at half-maximal effect)
Summary of the method: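 Screening used a UAS-driven beta-lactamase reporter integrated into HEK293 cells expressing ER-alpha, stimulated with 17beta-estradiol alongside test compounds over 18 hr at 37C; signal came from LiveBLAzer B/G FRET fluorescence.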

[16] = biological target: Estrogen receptor (Homo sapiens) (UniProt P03372); assay: qHTS assay to identify small molecule agonists of the estrogen receptor alpha (ER-alpha) signaling pathway using the BG1 cell line (AID 743079); settings: BG1Luc4E2 cells, ERE-luciferase agonist, 22 h; activation: at 70.3 µM (top of the series); also: nearly all actives have a fitted effect of over 20% in size; also: potency is read from the fitted curve at half-maximal effect
[17] = biological target: Androgen receptor (Homo sapiens) (UniProt P10275); assay: qHTS assay to identify small molecule antagonists of the androgen receptor (AR) signaling pathway (AID 743035; active = well fitted inhibition curve with a large enough effect in the signal ratio in the repeat runs, not every such curve was filed as active; inconclusive = weak or mixed curves, or effect the other way; inactive = no such curve, though single readings can be large or run the other way; the % refers to the signal ratio; also: potency is read from the fitted curve at half-maximal effect)
Chain of Androgen receptor (Homo sapiens) (P10275 whole entry, looked up): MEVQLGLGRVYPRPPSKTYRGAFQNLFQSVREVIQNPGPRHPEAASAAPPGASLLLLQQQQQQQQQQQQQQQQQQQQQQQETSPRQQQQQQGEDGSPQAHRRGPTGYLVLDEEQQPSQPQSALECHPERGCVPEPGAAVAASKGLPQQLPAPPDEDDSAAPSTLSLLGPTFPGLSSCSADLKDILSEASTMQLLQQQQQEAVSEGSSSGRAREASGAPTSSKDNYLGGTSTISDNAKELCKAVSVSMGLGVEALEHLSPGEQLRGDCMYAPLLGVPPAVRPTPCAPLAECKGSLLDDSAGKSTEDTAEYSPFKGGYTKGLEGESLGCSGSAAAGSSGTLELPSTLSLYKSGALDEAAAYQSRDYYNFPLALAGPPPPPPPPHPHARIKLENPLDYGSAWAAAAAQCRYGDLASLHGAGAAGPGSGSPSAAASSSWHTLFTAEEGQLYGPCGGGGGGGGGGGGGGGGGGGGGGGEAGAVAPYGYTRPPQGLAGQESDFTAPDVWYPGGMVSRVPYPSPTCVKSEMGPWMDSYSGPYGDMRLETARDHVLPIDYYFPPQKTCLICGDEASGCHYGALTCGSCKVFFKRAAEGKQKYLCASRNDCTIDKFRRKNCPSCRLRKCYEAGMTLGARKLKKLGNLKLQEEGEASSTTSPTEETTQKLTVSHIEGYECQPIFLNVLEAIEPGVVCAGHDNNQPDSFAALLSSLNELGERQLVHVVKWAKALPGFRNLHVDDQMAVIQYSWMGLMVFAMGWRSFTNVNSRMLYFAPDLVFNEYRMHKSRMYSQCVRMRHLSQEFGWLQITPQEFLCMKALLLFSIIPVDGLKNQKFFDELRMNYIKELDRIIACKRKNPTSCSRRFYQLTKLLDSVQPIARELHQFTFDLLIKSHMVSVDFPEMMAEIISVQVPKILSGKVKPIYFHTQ
Summary of the method: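 Antagonist mode: AR-bla HEK293 cells co-treated with test compounds and agonist R1881 for 16 h at 37C, 5% CO2. Beta-lactamase activity read as FRET fluorescence after 2 h room-temperature substrate loading.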

[18] = biological target: Androgen receptor (Homo sapiens) (UniProt P10275); assay: qHTS assay to identify small molecule agonists of the androgen receptor (AR) signaling pathway using the MDA cell line (AID 743040; also: nearly all actives have a fitted effect of over 20% in size)
Summary of the method: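 Agonist activity is measured as luciferase luminescence in human MDA-kb2 cells whose MMTV reporter responds to both AR and GR. Compounds in DMSO incubate 16 h at 37C, 0% CO2, and ONE-Glo is read after 30 min.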

[19] = biological target: Androgen receptor (Homo sapiens) (UniProt P10275); assay: qHTS assay to identify small molecule antagonists of the androgen receptor (AR) signaling pathway using the MDA cell line (AID 743042)
Summary of the method: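 MDA-kb2 cells (human breast carcinoma, stably carrying an MMTV-luciferase reporter responsive to AR and GR) were plated at 3,000 cells/well and preincubated 5 hr at 37C, then given compound plus R1881 agonist for 16 h. ONE-Glo luminescence was read.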

Measured: Potency

O=C1Nc2ccc(Cl)cc2[C@@](C#CC2CC2)(C(F)(F)F)O1
inactive: [4] | [6] | [7] | [9]
active: [1] 26.6 µM | [2] 26.6 µM | [3] 21.1 µM | [5] 29.8 µM | [8] 33.5 µM | [10] 23.7 µM

O=C(Nc1ccc(Cl)c(Cl)c1)c1cc(Cl)cc(Cl)c1O
active: [1] 6.11 µM | [2] 4.86 µM | [3] 4.86 µM | [11] 1.95 µM | [4] 12.2 µM | [5] 4.86 µM | [12] 2.17 µM | [6] 2.45 µM | [7] 0.436 µM [inconclusive] | [8] 4.86 µM | [10] 6.11 µM
inactive: [13] | [9]

O=C1NC2CCCCN2C12CCN(CCCN1c3ccccc3CCc3ccc(Cl)cc31)CC2 (centres undefined)
active: [1] 9.44 µM | [2] 13.3 µM | [3] 13.3 µM | [5] 6.68 µM | [10] 23.7 µM
inactive: [6] | [7]

C=C[C@](C)(O)CC[C@@H]1[C@@]2(C)CCCC(C)(C)[C@@H]2CC[C@@]1(C)O
active: [2] 19.3 µM | [3] 19.3 µM | [5] 43.3 µM | [12] 43.3 µM | [6] 54.9 µM | [10] 54.5 µM | [14] 61.1 µM
inactive: [4] | [7] | [9]

CC(C)(c1cc(Br)c(O)c(Br)c1)c1cc(Br)c(O)c(Br)c1
inactive: [4] | [13] | [9]
active: [1] 57.9 µM | [2] 60.9 µM and 64.9 µM | [3] 51.6 µM | [11] 54.8 µM | [5] 27.2 µM | [12] 27.2 µM and 48.4 µM and 51.6 µM

CCN(CC)c1ccc(N)cc1
active: [1] 5.6 µM | [2] 4.45 µM | [3] 4.45 µM | [11] 15.9 µM | [4] 22.3 µM | [9] 70.5 µM | [10] 28.1 µM | [14] 31.5 µM

CCO[Si](CCCSSSSCCC[Si](OCC)(OCC)OCC)(OCC)OCC
active: [2] 61.2 µM | [3] 38.6 µM
inactive: [4] | [13] | [15] | [7] | [16] | [8] | [9] | [10] | [14]

O=C1c2c(O)ccc(O)c2C(=O)c2c(NCCNCCO)ccc(NCCNCCO)c21
inactive: [18] | [13] | [6] | [9]
active: [1] 0.0072 µM | [2] 0.0101 µM | [17] 0.512 µM | [4] 9.43 µM | [19] 5.07 µM | [5] 0.569 µM | [10] 9.02 µM

O[C@@H](c1cc(C(F)(F)F)nc2c(C(F)(F)F)cccc12)[C@H]1CCCCN1
active: [1] 4.73 µM | [2] 4.73 µM | [3] 5.31 µM | [11] 23.9 µM | [5] 5.96 µM | [12] 5.96 µM | [6] 23.9 µM | [7] 26.8 µM [inconclusive] | [16] 2.37 µM | [10] 23.7 µM | [14] 26.6 µM
inactive: [8] | [9]

CN(C)CCCN1c2ccccc2Sc2ccc(C(F)(F)F)cc21
inactive: [7] | [8] | [9] | [10] | [14]
active: [1] 7.5 µM | [2] 8.41 µM | [3] 11.9 µM | [5] 9.44 µM

CC(=O)Oc1ccc(C2(c3ccc(OC(C)=O)cc3)Oc3ccccc3NC2=O)cc1
inactive: [11] | [4] | [13] | [6] | [9] | [10] | [14]
active: [12] 5.96 µM | [15] 8.49 µM [inconclusive] | [7] 7.56 µM [inconclusive]

Clc1ccc(C(Cn2ccnc2)OCc2ccsc2Cl)c(Cl)c1 (centres undefined)
inactive: [4] | [8] | [9] | [14]
active: [2] 11.9 µM | [3] 13.3 µM | [11] 26.8 µM | [5] 13.3 µM | [10] 5.31 µM

COc1cc(C(=O)NS(=O)(=O)c2ccccc2C)ccc1Cc1cn(C)c2ccc(NC(=O)OC3CCCC3)cc12
active: [5] 29.8 µM | [12] 26.6 µM
inactive: [1] | [11] | [4] | [7] | [16] | [8] | [9] | [10] | [14]

CCCOc1sc(C(=O)N2CCC(c3cc(CN)ccc3F)CC2)c(C)c1Br
inactive: [18]
active: [1] 14.1 µM | [2] 17.7 µM | [3] 14.1 µM | [11] 20 µM | [4] 49.9 µM | [19] 44.5 µM | [5] 6.28 µM | [12] 7.91 µM | [6] 44.9 µM | [10] 25 µM | [14] 44.5 µM

CC(=O)OC(OC(C)=O)c1ccc([N+](=O)[O-])o1
active: [1] 19.7 µM | [2] 5.54 µM | [3] 15.6 µM | [11] 22.3 µM | [5] 13.9 µM | [10] 17.5 µM | [14] 13.9 µM
inactive: [13]

CCOC(=O)N1CCC(=C2c3ccc(Cl)cc3CCc3cccnc32)CC1
active: [1] 8.41 µM and 8.63 µM | [2] 7.5 µM and 9.69 µM | [3] 9.44 µM and 10.9 µM | [11] 17.4 µM | [5] 26.6 µM and 27.3 µM | [12] 11.9 µM and 9.69 µM | [15] 26.8 µM [inconclusive]
inactive: [13] | [6] | [7] | [9] | [14]
inactive and 61.1 µM (active): [8]
